Consider 65 compounds from PMC4552634, “A New Set of Chemical Starting Points with Plasmodium falciparum Transmission-Blocking Potential for Antimalarial Drug Discovery” (PLoS ONE, 2015).

Screen size: about 13,000 compounds; about 3,200 (25%) showed an effect of 50% or more. The list shows a part of the results.

This experiment concerns P. falciparum stage V gametocytes. Set-up: BacTiter-Glo ATP luminescence viability of purified stage V gametocytes in 384-well plates, per cent inhibition versus DMSO. To be noted: 48 h, 5 µM; inhibitor.
For `CCCCn1c(Sc2ccc(C#N)c([N+](=O)[O-])c2)nnc1-c1cc(OC)cc(OC)c1` [TCMDC-135578], the “% Inhibition” value was 32.96%.

On to `CS(=O)(=O)CCNCc1nc(-c2ccc3c(Nc4ccc(Oc5ccccn5)cc4)ccnc3c2)cs1` [TCMDC-138438], for which the “% Inhibition” value is reported as -37.4%.

For the compound `COc1ccccc1CCNC(=O)c1cc(Br)cc(N2CCN(c3ccncc3)CC2)c1` [TCMDC-135148], the “% Inhibition” value is on record as -33.58%.

In the case of `CN(C)CC(O)C(c1ccccc1)c1ccc(Cl)cc1` (stereo not drawn) [TCMDC-131413], the “% Inhibition” value is 8.677%.

Regarding `O=C(NCCCCN1CCCC2c3cccc(O)c3CCC21)c1ccc(-c2ccccc2)cc1` (stereo not drawn) [TCMDC-139080], the “% Inhibition” value is on record as 37.51%.

For `CCOc1cc(C)ccc1C1CCN(CCCCNC(=O)c2cnc(-c3ccc(C(F)(F)F)cc3)[nH]2)CC1` [TCMDC-138581], the “% Inhibition” value came out at 5.476%.

In the case of `O=C(Nc1cc(Cl)cc(Cl)c1)Nc1ccnc2ccccc12` [TCMDC-139375], the “% Inhibition” value came to 74.86%.

Take `Cc1ccc(F)cc1S(=O)(=O)Nc1ccc(CCN2CCC(N3CCCCC3)CC2)cc1` [TCMDC-134088]: the “% Inhibition” value is 60.27%.

Regarding `Clc1ccc2nnc(-c3c(Cl)cccc3Cl)n2n1` [TCMDC-124489], the “% Inhibition” value was 23.9%.

In the case of `COc1ccc(CCn2c(=N)c(C(=O)NCc3ccccc3)cc3c(=O)n4cccc(C)c4nc32)cc1` [TCMDC-124473], the “% Inhibition” value came to 6.095%.

As to `CN(C)C(=O)n1cnc(S(=O)(=O)N(C)c2ccc(Cl)cc2)n1` [TCMDC-134395], the “% Inhibition” value is 5.684%.

Take `CN1CC[C@@H](Oc2cc(C(=O)NCc3ccc(Cl)c(Cl)c3)ccc2C(F)(F)F)C1` [TCMDC-136228]: the “% Inhibition” value was 28.38%.

As for `COc1cc([N+](=O)[O-])ccc1NC(=O)c1cc(Cl)ccc1O` [TCMDC-124051], the “% Inhibition” value stood at 28.26%.

Consider `N#Cc1c(N2CCCCCC2)nc(N)c2c(N)nc3c(c12)CC(=O)N3c1ccc(F)cc1` [TCMDC-123902], for which the “% Inhibition” value amounted to 44.67%.

For the compound `O=C(NCc1cccc(F)c1)Nc1cccc(-c2cccc(-c3nc4ccccc4[nH]3)c2)c1` [TCMDC-133290], the “% Inhibition” value is recorded as 0.3342%.

On to `COc1ccc(CN2CCC(NCc3cccc([N+](=O)[O-])c3)CC2)cc1` [TCMDC-141201], for which the “% Inhibition” value turned out to be 64.68%.

Take `O=C(/C=C/c1ccc(-c2nc3ccc(Cl)cc3[nH]2)cc1)NC1CCN(Cc2ccccc2)CC1` [TCMDC-140443]: the “% Inhibition” value is given as 63%.

As for `Cc1oc(-c2ccccc2)nc1CCOc1ccc(C[C@H](Nc2ccccc2C(=O)c2ccccc2)C(=O)NCc2ccccn2)cc1` [TCMDC-138315], the “% Inhibition” value is reported as -1.633%.

As to `O=C(Nc1cccc(C(F)(F)F)c1)c1ccc(S(=O)(=O)NC2CCN(CC3CCCCC3)CC2)cc1` [TCMDC-132773], the “% Inhibition” value is 84.32%.

In the case of `CC(Nc1ccnc2cc(Cl)ccc12)c1ccc(S(N)(=O)=O)cc1` (stereo not drawn) [TCMDC-125107], the “% Inhibition” value was determined as 16.92%.

With `COc1ccc2[nH]c3ccccc3c(=O)c2c1` [TCMDC-123948], the “% Inhibition” value was 14.64%.

On to `Cc1ccc(Nc2nc3cc(N(C)c4ccnc(Nc5cccc(CCS(C)(=O)=O)c5)n4)ccc3n2C)cc1` [TCMDC-138853], for which the “% Inhibition” value was -59.51%.

Regarding `O=S(=O)(NCCN1CCCC1)c1cccc(-c2ccc(CNCc3ccsc3)cc2)c1` [TCMDC-132290], the “% Inhibition” value stood at 92.71%.

As for `Cc1cc(N[C@@H](CC(C)C)C(=O)NCCOc2ccccc2)nc(NCCc2ccc(F)cc2)n1` [TCMDC-134795], the “% Inhibition” value was determined as 47.6%.

As for `COc1ccc(Nc2ncc(OC)c(Nc3ccccc3C(N)=O)n2)cc1N1CCN(C)CC1` [TCMDC-134149], the “% Inhibition” value worked out at 9.949%.

As for `O=C(Nc1cccc(-c2ccc(-c3nc4cc(C(F)(F)F)ccc4[nH]3)s2)c1)c1cccnc1` [TCMDC-136922], the “% Inhibition” value is 0.1958%.

As to `O=C(CN1CCN(C(=O)c2ccco2)CC1)Nc1ccc(Br)cc1Cl` [TCMDC-124619], the “% Inhibition” value was -12.46%.

`N#Cc1cccc(C(=O)Nc2cccc(-c3ccc(CN4CCC(O)CC4)cc3)c2)c1` [TCMDC-132652]: the “% Inhibition” value worked out at -17.85%.

For the compound `CC(C)(C)c1ccc(NC(=O)c2cccc(CN3CCCN(Cc4ccc(F)cc4)CC3)c2)cc1` [TCMDC-135985], the “% Inhibition” value is -30.03%.

For the compound `Cc1cccn2c(=O)c3cc(C(=O)NC4CCCCC4)c(=N)n(CCCn4ccnc4)c3nc12` [TCMDC-125136], the “% Inhibition” value is reported as 14.71%.

Take `CC(CN(C)C)C(=O)Nc1ccc(-c2ccc(-c3nc4ccccc4[nH]3)cc2)cc1` (centres unmarked) [TCMDC-137108]: the “% Inhibition” value is listed as 88.79%.

For the compound `COc1cc2c(cc1OC)C(C)(C)CN1Cc3c(c(CO)c(OC)c(OC)c3OC)CC21` (centres unmarked) [TCMDC-137250], the “% Inhibition” value stood at -48.53%.

Regarding `O=C1Nc2cccc3c2C1(CCCCCN1CCC(c2c[nH]c4ccncc24)CC1)CCC3` (stereo not drawn) [TCMDC-140504], the “% Inhibition” value was 73.67%.

With `Cc1cccn2c(=O)c3cc(C(=O)NCCc4ccccc4)c(=N)n(CCCOC(C)C)c3nc12` [TCMDC-125410], the “% Inhibition” value came to 68.18%.

Regarding `O=C(Nc1ccc(-c2ccccc2)cc1)Nc1cccc(Cn2nc(Cl)c(N3CCNCC3)cc2=O)c1` [TCMDC-141694], the “% Inhibition” value was -35.56%.

As for `O=C(Nc1cccc2ccccc12)N1CCC(NS(=O)(=O)c2cccc(C(F)(F)F)c2)CC1` [TCMDC-139437], the “% Inhibition” value was found to be -43.48%.

In the case of `Cn1cncc1C(=O)Nc1cccc(-c2cccc(-c3nc4ccc(C(F)(F)F)cc4[nH]3)c2)c1` [TCMDC-137061], the “% Inhibition” value was 89.86%.

On to `CCc1cn2c3c(cc(C(=O)N[C@@H](Cc4ccccc4)[C@H](O)CNC4CCOCC4)cc13)N(C(C)C)S(=O)(=O)CC2` [TCMDC-135506], for which the “% Inhibition” value is 37.66%.

As to `CC(Oc1c(C2CCN(CCCCNC(=O)c3ccc(-c4ccc(C#N)cc4)cc3)CC2)ccc2c1CCCC2)C(N)=O` (stereo not drawn) [TCMDC-134551], the “% Inhibition” value is 41.12%.

Take `O=C(/C=C/c1c[nH]c2ccccc12)NCCCCCN1CCC(c2c[nH]c3ccccc23)CC1` [TCMDC-139207]: the “% Inhibition” value is reported as -19.56%.

`COc1ccc2ncc(F)c(CCN3CC[C@@H](CNCc4cc5c(cn4)OCS5)C3)c2n1` [TCMDC-135643]: the “% Inhibition” value is reported as 33.53%.

As to `COc1ccc2c(c1)CCCC2NCCCCNC(=O)c1ccc(NC(=O)c2ccc(Cl)cc2)cc1` (centres unmarked) [TCMDC-138690], the “% Inhibition” value is listed as 6.749%.

As for `Cc1cccc2nc(-c3cccc(-c4cccc(CNCc5ccc(S(C)(=O)=O)cc5)c4)c3)[nH]c12.O=C(O)C(F)(F)F` [TCMDC-132896], the “% Inhibition” value came out at -8.61%.

`Cc1c2ccncc2c(C)c2c1[nH]c1cc(Cc3ccccc3)c(O)cc12` [TCMDC-132053]: the “% Inhibition” value came out at 89.31%.

Take `COc1ccc(C(=O)C2CC2CN2CC=C(c3c[nH]c4cccc(Br)c34)CC2)cc1` (stereo not drawn) [TCMDC-136801]: the “% Inhibition” value is listed as -30.41%.

In the case of `Cc1cc(Nc2c(C(N)=O)cnc3cc(-c4ccoc4)ccc23)ccc1N1CCN(C)CC1.Cl` [TCMDC-135441], the “% Inhibition” value was -28.97%.

Turning to `Cc1cccc(-c2nn(-c3ccccc3)c3[nH]c(=O)c(CNC4CCCC4)cc23)c1` [TCMDC-136663], the “% Inhibition” value was 9.349%.

As to `O=C(Nc1ccc(Cl)c(Cl)c1)N1CCC(CNCc2cccc([N+](=O)[O-])c2)CC1` [TCMDC-141279], the “% Inhibition” value was 18.17%.

With `CC(CN1CCN(C)CC1)C(=O)Nc1cccc(-c2cccc(-c3nc4ccc(F)cc4[nH]3)c2)c1` (centres unmarked) [TCMDC-137145], the “% Inhibition” value is reported as 48.07%.

For the compound `COc1ccc(S(=O)(=O)NCCC2CCN(CCCCCNC(=O)C=Cc3ccc(Cl)c(Cl)c3)CC2)cc1` [TCMDC-139584], the “% Inhibition” value is 28.62%.

`O=C(NC1CCN(c2ccnc3ccccc23)C1)c1ccc(OC(F)(F)F)cc1` (centres unmarked) [TCMDC-133582]: the “% Inhibition” value was -7.681%.

For `Cc1cccc2nc(-c3ccc(-c4ccc(CNCC5CCCO5)cc4)cc3)[nH]c12.O=C(O)C(F)(F)F` (stereo not drawn) [TCMDC-133093], the “% Inhibition” value was determined as -8.859%.

Take `COc1ccc([N+](=O)[O-])cc1N(Cc1ccccc1-c1ccccc1)S(=O)(=O)c1ccc(C(F)(F)F)cc1[N+](=O)[O-]` [TCMDC-141596]: the “% Inhibition” value was 92.47%.

For the compound `CCCCCC(C)C(C)c1cc(O)c2c(c1)OC(C)(C)C=C2c1cc[n+]([O-])cc1` (centres unmarked) [TCMDC-131349], the “% Inhibition” value is given as -5.463%.

On to `CN(Cc1ccccc1)C1CCN(c2cc(NC(=O)c3cccc(F)c3)ccn2)CC1` [TCMDC-135000], for which the “% Inhibition” value is recorded as -5.844%.

For the compound `C=CCOC(=O)O[C@@H]1[C@@H](OC(=O)OCC=C)[C@@H](OC)O[C@H](COC(c2ccccc2)(c2ccccc2)c2ccccc2)[C@H]1OC(=O)OCC=C` [TCMDC-139139], the “% Inhibition” value worked out at 34.95%.

As to `CNc1nc(NN=Cc2ccccc2Cl)nc(Nc2cccc(C(F)(F)F)c2)n1` [TCMDC-124188], the “% Inhibition” value is -11.55%.

With `CCc1cn2c3c(cc(C(=O)N[C@@H](Cc4cc(F)cc(F)c4)[C@H](O)CNC4CCCCC4)cc13)N(C)S(=O)(=O)CC2` [TCMDC-135672], the “% Inhibition” value is reported as 90.03%.

Turning to `CCN(CC)CCN(Cc1ccc(-c2ccc(C(F)(F)F)cc2)cc1)C(=O)Cn1c(CCc2cccc(F)c2F)nc(=O)c2ccc(C)cc21` [TCMDC-141086], the “% Inhibition” value is 74.83%.

For `COc1cc(Cc2cnc(N)nc2N)c2c(c1OC)OC(C)C=C2` (stereo not drawn) [TCMDC-137896], the “% Inhibition” value amounted to 4.903%.

Regarding `CCOC(=O)c1ccc(NC(=O)Nc2ccc(-c3cccc(-c4nc5c(C)cccc5[nH]4)c3)cc2)cc1` [TCMDC-133262], the “% Inhibition” value is recorded as -3.129%.

Regarding `O=C(Cc1c[nH]cn1)Nc1ccc(-c2ccc(-c3nc4cc(C(F)(F)F)ccc4[nH]3)s2)cc1` [TCMDC-136944], the “% Inhibition” value came to -5.397%.

Regarding `CN(C)C(CNC(=O)c1cc(-c2ccncc2)c(-c2ccc(Cl)c(O)c2)o1)c1ccccc1` (centres unmarked) [TCMDC-135438], the “% Inhibition” value came out at -15.77%.

As to `OC(c1ccccc1)C1CN(CCC2CC3CCC2C3)CCC1(O)c1ccccc1` (stereo not drawn) [TCMDC-131996], the “% Inhibition” value is -67.18%.

For `Fc1ccc2[nH]c(-c3ccc(-c4ccc(CNCCc5ccncc5)cc4)cc3)nc2c1.O=C(O)C(F)(F)F` [TCMDC-132851], the “% Inhibition” value is reported as -25.93%.
